In PubChem BioAssay AID449762 (Southern Research Specialized Biocontainment Screening …, 2010) one finds inhibition data, which are given here for 94 compounds.

SMILES strings stand for the structures. The campaign covered roughly 330,000 compounds. About 1,900 (0.58%) were called active. Another 4% or so got no clear call; they are omitted. Rule as the data show it: inconclusive = inhibition above about 70% without an active follow-up result; inactive = below that. A selection follows. Measured potencies and affinities stand elsewhere.

This test in a line: M. tuberculosis growth inhibition, HTS (AID 449762).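 Also: bacterial growth assessed after seven days of incubation.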 The following applies: M. tuberculosis H37Rv growth inhibition, 7H9 media; at 25 µM; stronger effect = higher value.
As for `CCC[C@@H]1C[C@@H](C(=O)N[C@H]([C@@H](C)O)[C@H]2O[C@H](SC)[C@H](O)[C@@H](O)C2O)N(C)C1` (some centres undefined), the inhibition was 59.1% (inactive).
`Cc1ccc(NC(=O)[C@@H](CC(C)C)NC(=O)[C@@H]2Cc3ccccc3CN2)cc1`: the inhibition is 2.07% (inactive).
On to `CCOC(=O)C(C)Sc1ccc2nnc(CCNS(=O)(=O)c3ccc(C)cc3)n2n1` (centres undefined), for which the inhibition was 1.94% (inactive).
In the case of `Cc1cc(C(F)(F)F)cc(NNC(=O)NC(=O)c2ccccc2Cl)n1`, the inhibition is 10.6% (inactive).
As to `COC(CNS(=O)(=O)c1ccc(S(=O)(=O)NC2CC2)cc1)OC`, the inhibition is 1.93% (inactive).
Then `Cc1ccc(S(=O)(=O)NNC(=O)Nc2ccc(Cl)cc2)cc1`, with 0.2% (inactive).
Consider `COc1cc(SC)ccc1C(=O)NCCOc1ccc(Cl)cc1`, for which the inhibition is 64.9% (inactive).
Next, `O=C(Nc1ccc(N2CCN(C(=O)c3ccco3)CC2)cc1)c1ccccc1`: 2.03% (inactive); `O=C(Nc1ccc(N2CCN(C(=O)c3ccco3)CC2)cc1)c1ccco1`: -1.95% (inactive); `NC(=O)CC(NC(=O)Cc1ccc(Br)cc1)c1ccc(NCc2ccccn2)c([N+](=O)[O-])c1` (centres undefined): 3.35% (inactive).
For `O=C(CN1C(=O)S/C(=C/c2cc(Br)cs2)C1=O)N1CCOCC1`, the inhibition was 5.49% (inactive).
Next, `COCCNC(=O)c1ccccc1NC(=O)CCSc1ccccc1`: -2.26% (inactive).
For the compound `CCC1CCCCN1Cc1nc2c(c(=O)n(C)c(=O)n2C)n1CCC(C)C` (centres undefined), the inhibition is -0.27% (inactive).
In the case of `Cc1cccc(-c2oc3ccccc3c2-c2ccc3c(c2)OCO3)c1`, the inhibition was 52.4% (inactive).
Next, `COc1ccc(-c2c(-c3cccc(C)c3)oc3ccc(-c4ccc5c(c4)OCO5)cc23)cn1`: -1.67% (inactive); `Cc1c(Cl)c([N+](=O)[O-])nn1CCCC(=O)Nc1ccc(Cl)cc1Cl`: 5.86% (inactive); `CC1=NOC(=O)/C1=C\c1ccc(-c2cccc(Cl)c2)o1`: 60.5% (inactive).
As to `CC1=NOC(=O)/C1=C\c1ccc(-c2ccc(Br)cc2C(=O)O)o1`, the inhibition was -4.04% (inactive).
Take `Cc1c(NC(=S)Nc2cccc(Cl)c2)c(=O)n(-c2ccccc2)n1C`: the inhibition is 7% (inactive).
Then `Cc1cccc(NC(=O)CN2CCN(C(=O)COc3cccc(Br)c3)CC2)c1C`, with 1.13% (inactive).
Then `CCOC(=O)c1sc(SCC(=O)Nc2ccc(N(C)C)cc2)nc1N`, with 1.23% (inactive).
On to `CCOC(=O)CSc1nnc(N)s1`, for which the inhibition is -0.59% (inactive).
Then `COc1ccc(NC(=O)CSc2nc(N)c(C(=O)Nc3ccc(N(C)C)cc3)s2)cc1`, with 15.8% (inactive).
Then `CCOC(=O)c1sc(NCCNc2nc(C)c(C(=O)OCC)s2)nc1C`, with -6.54% (inactive); and `COc1cccc(CN(C)CC(=O)Nc2c(C)cccc2C(C)C)c1`, with 1.22% (inactive).
Take `O=C(c1csc2ccccc12)N1CCN(c2ccc(Cl)c(Cl)c2)CC1`: the inhibition was 2.65% (inactive).
On to `N[C@@H](Cc1cc(I)c(O)c(I)c1)C(=O)O`, for which the inhibition was -4.28% (inactive).
As for `NC(CS(=O)O)C(=O)O` (centres undefined), the inhibition was 5.82% (inactive).
With `N[C@@H](Cc1cc(Br)c(O)c(Br)c1)C(=O)O`, the inhibition is 1.75% (inactive).
Then `N[C@@H](Cc1ccc(N(CCCl)CCCl)cc1)C(=O)O`, with -2.59% (inactive); and `Cc1ccc(C(=O)NCC(=O)OCC(=O)c2ccc(Cl)s2)cc1`, with 13.4% (inactive); and `O=C(NC1CCSc2ccccc21)c1cc(S(=O)(=O)N2CCOCC2)ccc1F` (centres undefined), with -1.41% (inactive).
In the case of `O=C(NC1CC1)c1cc(=O)c2ccccc2o1`, the inhibition is -13.4% (inactive).
Next, `COc1cc2c(cc1Cl)C(=O)C(F)(c1ccccc1)C(=O)N2` (centres undefined): -6.77% (inactive).
With `Cc1nnc(SCc2ccc(C(=O)Nc3cc(Cl)ccc3C)cc2)s1`, the inhibition was -1.77% (inactive).
With `COc1ccc(OC)c(NC(=O)c2ccc(CSc3nnc(C)s3)cc2)c1`, the inhibition is 49.4% (inactive).
For the compound `CCOc1ccc(NC(=O)CSc2nnc(COc3c(C)cccc3C)o2)cc1`, the inhibition was -12.7% (inactive).
Next, `COc1cc(NC(=O)Cc2ccccc2)c(C(=O)O)cc1OC`: 5.42% (inactive).
Next, `COc1ccc(-n2nnnc2CNC(=O)C(=O)c2c[nH]c3ccccc23)cc1`: 1.52% (inactive); `COc1ccc(-c2c(-c3ccccc3OC)sc3ccccc23)cc1OC`: 11.5% (inactive); `CCOC(=O)Cc1cn(C(=O)OC(C)(C)C)c2ccccc12`: -4.41% (inactive).
Next, `Cc1ccc(NC(=O)CNCc2cccs2)c(Br)c1`: 1% (inactive); `CC(=O)c1ccc(NC(=O)CNCc2cccs2)cc1`: -3.9% (inactive).
Turning to `CSCCC(NC(=O)c1ccco1)C(=O)NC1CCC(C)CC1` (centres undefined), the inhibition is -5.12% (inactive).
Regarding `O=S(=O)(c1ccc2c(c1)OCCO2)C1CCC(S(=O)(=O)c2c(F)cccc2F)CC1` (centres undefined), the inhibition was -1.16% (inactive).
On to `CC[n+]1c(/C=C/N(C)c2ccccc2)oc2ccc(Cl)cc21`, for which the inhibition is -7.91% (inactive).
`CC[n+]1c(/C=C/N(C)c2ccccc2)oc2ccc(F)cc21`: the inhibition is -7.16% (inactive).
As for `COC(=O)c1ccc(NC(=O)CSc2nnc(C)n2CC2CCCO2)cc1` (centres undefined), the inhibition was -1.12% (inactive).
As to `CC(OC(=O)c1cccc(NS(C)(=O)=O)c1)C(=O)Nc1ccc2c(c1)OCO2` (centres undefined), the inhibition is -1.53% (inactive).
Regarding `Cc1nn(-c2ccccc2)c(C)c1/C=N/NC(=O)c1cc(O)cc(O)c1`, the inhibition was 0.86% (inactive).
`Cc1ccc(-n2c(SCC(=O)N/N=C/c3c(C)nn(-c4ccccc4)c3C)nc3ccccc3c2=O)cc1`: the inhibition was 12% (inactive).
For the compound `Cc1cc(C(=O)N/N=C/c2c(C)nn(-c3ccccc3)c2C)n[nH]1`, the inhibition was -1.35% (inactive).
For the compound `Cc1ccc(/C=N/NC(=O)CSc2nc3ccccc3c(=O)n2-c2ccccc2C)s1`, the inhibition was 6.56% (inactive).
As to `CCCCNC(=O)CSc1nnc(Cc2ccc(Cl)c(Cl)c2)c(=O)[nH]1`, the inhibition is 4.24% (inactive).
On to `O=c1ccc(=O)n2n1CC(O)C2`, for which the inhibition is 1.79% (inactive).
With `Cc1cc(Cl)c(S(=O)(=O)Nc2ccc(S(=O)(=O)N3CCOCC3)cc2)cc1OCC(N)=O`, the inhibition was 5.99% (inactive).
Next, `CC(C)Cn1c(N)c(C(=O)COC(=O)Cc2cccc(C(F)(F)F)c2)c(=O)n(C)c1=O`: 3% (inactive).
Next, `CCOC(=O)N/N=C(C)/C=C/c1ccccc1`: -3.41% (inactive); `Cc1ccc(OCC(=O)NCc2cccnc2)cc1`: -0.13% (inactive); `CC1CCN(C(=O)c2ccc(CSc3nc4ccncc4n3Cc3ccc(F)cc3)cc2)CC1`: -5.51% (inactive).
In the case of `CCCOc1ccc(CC(=O)NCC2(c3ccccc3)CCOCC2)cc1OC`, the inhibition is 5.05% (inactive).
Regarding `Cc1ccc(N(CC(=O)NC2CCCC2)C(=O)CCC(=O)Nc2nccs2)cc1C`, the inhibition was -7.45% (inactive).
In the case of `O=C(CN1CCC(n2nnc3ccccc32)CC1)NCc1cccs1`, the inhibition was -0.03% (inactive).
Then `C=CCNC(=O)CN1CCC(n2nnc3cc(C(F)(F)F)ccc32)CC1`, with -4.99% (inactive); and `O=C(CN1C(=O)/C(=C/c2ccccc2)SC1=S)NC1C=CS(=O)(=O)C1` (centres undefined), with 2.53% (inactive).
Next, `COc1cccc(C2C3=C(N=c4s/c(=C\c5ccc(O)cc5)c(=O)n42)c2ccccc2CC3)c1OC` (centres undefined): 65.1% (inactive); `COc1cccc(C2C3=C(N=c4s/c(=C\c5ccccc5O)c(=O)n42)c2ccccc2CC3)c1OC` (centres undefined): 4.34% (inactive).
Turning to `COc1ccccc1NC(=O)c1ccccc1C(=O)N(C)Cc1ccccc1`, the inhibition is -2.3% (inactive).
`Cc1cc(C)nc(SCC(=O)O)n1`: the inhibition is 0.26% (inactive).
For the compound `O=C(c1ccc2nc[nH]c2c1)N1CCc2ccccc2C1`, the inhibition was -3.52% (inactive).
For `CCC(=O)Nc1ccc(C(=O)Cn2ncc(Cl)c(Cl)c2=O)cc1`, the inhibition was -3.99% (inactive).
Then `Cc1ccc(NC(=O)CN(C)C(=O)Cn2ncc(Cl)c(Cl)c2=O)cc1`, with 28.7% (inactive); and `COc1ccc(CCC(=O)NCCCNC(=O)CCc2ccc(OC)cc2)cc1`, with 8.41% (inactive).
For the compound `CCCCc1cc(=O)oc2cc(C)cc(OC(C)C(=O)NC(Cc3c[nH]c4ccc(O)cc34)C(=O)O)c12` (centres undefined), the inhibition was -11.4% (inactive).
As to `O=C(COC(=O)c1ccccc1Br)Nc1ccc(F)cc1`, the inhibition is 45.4% (inactive).
On to `O=C(Nc1ccc(F)cc1)c1cccc(NC(=O)C2C3CC4OC(=O)C2C4C3)c1` (centres undefined), for which the inhibition was -6.31% (inactive).
Take `O=C1CC(/C=C/c2ccncc2)=Nc2ccccc2N1`: the inhibition was -0.65% (inactive).
For `O=C1CC(/C=C/c2ccccc2)=Nc2ccccc2N1`, the inhibition is -1.18% (inactive).
Turning to `CCCCNS(=O)(=O)c1ccc(NC(=O)Cc2ccc(OC)cc2)cc1`, the inhibition is -0.2% (inactive).
Regarding `O=C(NCCCN1CCOCC1)c1cc(S(=O)(=O)N2CCOCC2)ccc1Cl`, the inhibition was -0.79% (inactive).
Take `Cc1ccc(-n2c(C)c3c(C)nnc(C)c3c2C)cc1C`: the inhibition is 39.9% (inactive).
On to `Cc1cc(-n2c(C)c3c(C)nnc(C)c3c2C)ccc1N`, for which the inhibition was -1.53% (inactive).
In the case of `COc1cc(NS(C)(=O)=O)c(OC)cc1NC(=O)c1ccccc1`, the inhibition was -13.2% (inactive).
Next, `N#Cc1cccc2c1-c1ccccc1/C2=N/NC(N)=S`: 11.6% (inactive); `NC(=O)N/N=C1\c2ccccc2-c2c(C(N)=O)cccc21`: -8.45% (inactive).
Take `COc1cccc(C(=O)NCC2CCCN2S(=O)(=O)c2cccs2)c1` (centres undefined): the inhibition was -3.52% (inactive).
For the compound `CNC(=S)n1cnc(N)n1`, the inhibition was -9.24% (inactive).
As to `CCOC(=O)CNC(=S)n1ncnc1N`, the inhibition is -5.34% (inactive).
Then `CCc1nc2nc(C)c(NS(=O)(=O)c3ccc(Br)s3)c(=O)n2[nH]1`, with -4.89% (inactive); and `CCC1CCCCN1C(=O)c1ccc2c(c1)C(=O)N(c1ccc(C)cc1)C2=O` (centres undefined), with 7.37% (inactive).
Then `CCNC(=S)NC1CC2CCCC(C1)N2Cc1ccc(C)cc1` (centres undefined), with -6.09% (inactive).
As for `CNC(=S)NC1CC2CCC(C1)N2Cc1ccccc1` (centres undefined), the inhibition is -6.1% (inactive).
For the compound `CCc1ccc(NC(=S)NC2CC3CCCC(C2)N3Cc2ccccc2)cc1` (centres undefined), the inhibition is 9.67% (inactive).
As for `CNC(=S)NC1CC2CCCC(C1)N2Cc1ccc(C)cc1` (centres undefined), the inhibition is -9.32% (inactive).
